40 molecules from PubChem BioAssay (NCATS) can be followed below.

Molecules are shown by their SMILES. Inconclusive results are not listed. Unmarked numbers belong to inactive results. Calls of active or inactive are those of the source. Calls follow the shape of the dose curve; as a rule, active = well fitted cell-killing curve with a large enough effect; inconclusive = small, poorly fitted or top-dose-only effect; inactive = no such curve, though single readings can be large or run the other way.
Potency is read from the fitted curve at half-maximal effect.

The assay in a line: qHTS of pediatric cancer cell lines to identify multiple opportunities for drug repurposing: Primary screen for OHS-50 cells (AID 1347103). Also: nearly all actives have a fitted effect of over 40% in size. The conditions noted are these: OHS-50 osteosarcoma viability, CellTiter-Glo luminescence, 48 h; series mostly up to 57.3 µM; activity change, negative = cytotoxic: at the top concentration. From the text: Drug repurposing or repositioning has been offered as a strategy for drug development in oncology programs. This approach has special potential for childhood cancers and other rare or orphan diseases, where the expected return on new drug development has been a disincentive to pharmaceuticals.
In this project we exploit the poly-pharmacology of drugs to discover new indications via phenotypic screening of a panel of 19 well-characterized cell lines derived from solid tumors seen in children and adolescents. The goal is to identify approved drugs with previously unrecognized anticancer properties that has the potential to reveal new mechanisms and biological processes involved in carcinogenesis or drug resistance. We employed a titration-based paradigm (quantitative high-throughput screening or qHTS), where all compounds were tested at multiple concentrations for their effect on cell viability. Concentration-response curves (CRCs) were derived directly from the primary screen, and both potency and efficacy values were used to identify compounds with robust bioactivity profiles. We screened the NIH Chemical Genomics Center (NCGC) Pharmaceutical Collection (NPC) and Mechanism Interrogation Plate (MIPE) small molecule collections of approved and investigational compounds against these cell lines; and measured metabolically active cells after 48 hours of compound treatment as a proxy for cell viability.
Assay Submitter: Nathalia J. Martinez, National Center for Advancing Translational Sciences, National Institutes of Health, Rockville, MD, USA; email: natalia.martinez@nih.gov
[1] Shen, M et al. Quantitative high-throughput phenotypic screening of pediatric cancer cell lines identifies multiple opportunities for drug repurposing. Oncotarget 2017 Dec 19;9(4):4758-4772. PMID 29435139.
The cells were obtained from University of North Carolina (UNC), Pediatric Preclinical Testing Program (PPT), and Coriell Institute (CI).
qHTS cell viability assay:
Cells were assayed in growth media at a density of 500-1,000 cells/well. Five microliters of cells were dispensed into 1,536-well, white, solid-bottom, TC-treated plates (Greiner Bio One) using a multidrop dispenser and incubated at 37 degrees C, 5% CO2, under a humidified atmosphere for 5 hours. Twenty-three nanoliters of compounds and controls (neutral control DMSO or positive control bortezomib at final concentration of 2.3 µM) were subsequently transferred by Kalypsys pintool. For primary screens, the MIPE collection was tested at 11-point dilutions (final concentrations range from 0.78 nM to 46 µM) and the NPC collection at 8-point dilutions (final concentrations range from 0.59 nM to 46 µM). Compounds tested in follow-up screens were assayed at 11-point dilutions. Cells were incubated for 48 hours, followed by addition of 3 µL of CellTiter-Glo (Promega). After a 15 min incubation at room temperature, samples were analyzed for luminescence intensity using a ViewLux High-throughput CCD imager equipped with clear filters.
Consider `COc1cc2c(cc1OC)-c1cc(=Nc3c(C)cc(C)cc3C)n(C)c(=O)n1CC2`, for which the Potency was 21.9 µM (active).

As for `O=C(O)CCCCCCCC(=O)O`, the “activity change, negative = cytotoxic” value was -2.2%.

In the case of `CC(C)(C)c1ccc(C(=O)CCCN2CCC(OC(c3ccccc3)c3ccccc3)CC2)cc1`, the Potency was 15.5 µM (active).

Take `CCOC(=O)c1cnc2c(cnn2CC)c1NN=C(C)C`: the “activity change, negative = cytotoxic” value is 5.79%.

As to `Cc1ccc(Cl)c(Nc2ccccc2C(=O)O)c1Cl`, the “activity change, negative = cytotoxic” value was 20.8%.

For the molecule `CN1C(=O)CC[C@H]1c1cccnc1`, the “activity change, negative = cytotoxic” value was 8.42%.

Consider `COC(=O)C1=C(C)NC(C)=C(C(=O)OC(C)(C)CN(C)CCC(c2ccccc2)c2ccccc2)C1c1cccc([N+](=O)[O-])c1` (stereo not given), for which the Potency is 12.3 µM (active).

Consider `NC(=O)c1ncn([C@@H]2O[C@H](CO)[C@@H](O)[C@H]2O)c1O`, for which the “activity change, negative = cytotoxic” value was -11.6%.

Turning to `CC1=NS(=O)(=O)c2cc(Cl)ccc2N1`, the “activity change, negative = cytotoxic” value was 3.88%.

Consider `Cc1cccc(C)c1NC(=O)C(C)N` (stereo not given), for which the “activity change, negative = cytotoxic” value is -6.43%.

For the molecule `C[C@]12C=CC(=O)C=C1CC[C@H]1[C@@H]3C[C@@H](O)[C@](O)(C(=O)CO)[C@@]3(C)C[C@H](O)[C@@]12F`, the “activity change, negative = cytotoxic” value is 7.43%.

Turning to `CCCN(CCC)CCc1cccc2c1CC(=O)N2`, the “activity change, negative = cytotoxic” value is 10.8%.

Turning to `O=c1[nH]c(=O)n([C@H]2C[C@H](O)[C@@H](CO)O2)cc1Br`, the “activity change, negative = cytotoxic” value is -17.8%.

Consider `Brc1c(NC2=NCCN2)ccc2nccnc12`, for which the “activity change, negative = cytotoxic” value is -9.26%.

Take `Cc1cc(C)c(/C=C2\C(=O)Nc3ccccc32)[nH]1`: the Potency is 15.5 µM (active).

In the case of `COC(=O)[C@@H](N)Cc1ccc(O)c(O)c1`, the “activity change, negative = cytotoxic” value is -7.16%.

Take `CC(=O)OC(C)C[N+](C)(C)C` (stereo not given): the “activity change, negative = cytotoxic” value is 9.75%.

Consider `Cc1nnc(SCC2=C(C(=O)O)N3C(=O)[C@@H](NC(=O)Cn4cnnn4)[C@H]3SC2)s1`, for which the “activity change, negative = cytotoxic” value is 22.9%.

In the case of `CCc1c(C)[nH]c2c1C(=O)C(CN1CCOCC1)CC2` (stereo not given), the “activity change, negative = cytotoxic” value is -8.11%.

On to `CNCCCN1c2ccccc2CCc2ccccc21`, for which the Potency is 15.5 µM (active).

`Cc1nc2sccn2c(=O)c1CCN1CCC(=C(c2ccc(F)cc2)c2ccc(F)cc2)CC1`: the Potency was 27.6 µM (active).

As to `COC(=O)C1=C(C)NC(C)=C(C(=O)OCCN(C)Cc2ccccc2)C1c1cccc([N+](=O)[O-])c1` (stereo not given), the Potency is 17.4 µM (active).

For the molecule `CCCOc1ccccc1-c1nc2n[nH]nc2c(=O)[nH]1`, the “activity change, negative = cytotoxic” value was 25.1%.

Regarding `C=CCc1ccccc1OCC(O)CNC(C)C` (stereo not given), the “activity change, negative = cytotoxic” value is -15.3%.

In the case of `CC(C)NNC(=O)c1ccncc1`, the “activity change, negative = cytotoxic” value is 11.2%.

As for `CC(C)COCC(CN(Cc1ccccc1)c1ccccc1)N1CCCC1` (stereo not given), the Potency was 19.5 µM (active).

Regarding `Nc1c2c(nc3ccccc13)CCCC2O` (stereo not given), the “activity change, negative = cytotoxic” value was 29.4%.

With `C[n+]1cc2c3c(ccc2c2ccc4cc5c(cc4c21)OCO5)OCO3`, the Potency was 2.13 µM (active).

As to `NC(=O)c1cn(Cc2c(F)cccc2F)nn1`, the “activity change, negative = cytotoxic” value was 8.99%.

Take `C[C@@H](O)[C@H]1C(=O)N2C(C(=O)O)=C(SCCN=CN)C[C@H]12`: the “activity change, negative = cytotoxic” value was 10.2%.

Regarding `CN1CCN(CC(=O)N2c3ccccc3C(=O)Nc3cccnc32)CC1`, the activity change, negative = cytotoxic was 7.59% [at 6.18 µM].

`O=C(O)CP(=O)(O)O`: the “activity change, negative = cytotoxic” value is 3.29%.

Take `CN(C)[C@@H]1C(=O)C(C(N)=O)=C(O)[C@@]2(O)C(=O)C3=C(O)c4c(O)ccc(Cl)c4[C@@H](O)[C@H]3C[C@@H]12`: the “activity change, negative = cytotoxic” value was 36.6%.

Regarding `OCCN1CCN(CC/C=C2/c3ccccc3Sc3ccc(C(F)(F)F)cc32)CC1`, the Potency is 24.6 µM (active).

In the case of `CCCNC(C)C(=O)Nc1ccccc1C` (stereo not given), the “activity change, negative = cytotoxic” value is 2.92%.

Take `CCN(Cc1ccncc1)C(=O)C(CO)c1ccccc1` (stereo not given): the “activity change, negative = cytotoxic” value was -8.02%.

On to `COc1cc(Cc2cnc(N)nc2N)cc(OC)c1OC`, for which the “activity change, negative = cytotoxic” value was 14%.

Consider `CCn1nc(C(=O)O)c(=O)c2cc3c(cc21)OCO3`, for which the “activity change, negative = cytotoxic” value was 4.96%.

Turning to `CC1=C(C)C(=O)C(CCCCC#CCCCC#CCO)=C(C)C1=O`, the Potency was 21.9 µM (active).

For `Cc1ccc(S(=O)(=O)NC(=O)NN2CCCCCC2)cc1`, the “activity change, negative = cytotoxic” value is 4.54%.
